Test results taken from PubChem BioAssay (EPA / NIEHS).
Where “and” joins values, the source holds several entries; their conditions need not be identical. Equal entries are not always repeated. Records with an inconclusive call do not appear. The source holds several records for some structures; these can differ, active in one and inactive in another. Calls of active or inactive are those of the source. The calls were made as follows, unless noted: active = hit-call score of the fitted dose curve at least 0.9, where 1 is the maximum; inconclusive = response in the unintended direction; inactive = score below 0.9.

How the values were obtained:
[1] = ATG_ERE_CIS: Attagene CIS-FACTORIAL HepG2 Assay for Estrogen Response Element (ERE) (AID 2282940; active = hit-call score of the fitted dose curve at least 0.9, where 1 is the maximum; inactive = score below 0.9); conditions: HepG2 ERE cis-reporter, Attagene RNA transcript; actives raise or lower the signal
Summary of the method: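 Human liver cells (HepG2) bearing transiently transfected, promoter-regulated reporter units were exposed 24 h. Reporter mRNA induction was detected by capillary electrophoresis of labelled RT-PCR products and fitted bidirectionally to DMSO.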

[2] = molecular target: Bile acid receptor (Homo sapiens) (UniProt Q96RI1); assay: ATG_IR1_CIS: Attagene CIS-FACTORIAL HepG2 Assay for human Nuclear Receptor Subfamily 1 Group H Member 4 (NR1H4), IR1 submotif (AID 2282946; active = hit-call score of the fitted dose curve at least 0.9, where 1 is the maximum; inactive = score below 0.9); conditions: IR1 reporter transcription, actives raise or lower the signal
Summary of the method: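 Transient MRTU transfection, HepG2; 24 h dosing; RNA → RT-PCR → 6-FAM primer extension → HpaI digest → capillary electrophoresis fluorescence. Gain/loss of signal fitted relative to DMSO.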

[3] = ATG_M_19_TRANS: Attagene TRANS-FACTORIAL HepG2 Assay for M19 Transcription Factor (Internal Marker) (AID 2282974); conditions: HepG2 Attagene TRANS-FACTORIAL M19 internal marker reporter
Summary of the method: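 Transfected HepG2 (GAL4-UAS MRTUs), 24 h compound, TriZol RNA, DNase-treated RT, reporter PCR, FAM label, HpaI digest, CE fluorescence; gain vs DMSO.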

[4] = molecular target: Oxysterols receptor LXR-beta (Homo sapiens) (UniProt P55055); assay: ATG_LXRb_TRANS: Attagene TRANS-FACTORIAL HepG2 Assay for human Liver X Receptor beta (LXRb) (AID 2282981); conditions: HepG2 Attagene TRANS GAL4-LXRb reporter, mRNA
Summary of the method: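 In this TRANS format, exogenous chimeric NR-Gal4 protein activity, not endogenous factors, drives reporter expression in transfected human HepG2 cells. Exposure lasted 24 h; reporter mRNA was read by fluorescent capillary electrophoresis.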

[5] = molecular target: Hepatocyte nuclear factor 4-alpha (Homo sapiens) (UniProt P41235); assay: ATG_HNF4a_TRANS: Attagene TRANS-FACTORIAL HepG2 Assay for human Hepatocyte Nuclear Factor 4 alpha (HNF4a) (AID 2282982); conditions: HepG2 HNF4a transactivation reporter, mRNA readout
Summary of the method: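 Cells used were human HepG2, transiently carrying GAL4-UAS reporter units read out against exogenous NR-GAL4 chimeras. Reporter transcript levels after 24 h dosing were quantified by fluorescent RT-PCR and capillary electrophoresis.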

[6] = molecular target: Nuclear receptor subfamily 4 group A member 2 (Homo sapiens) (UniProt P43354); assay: ATG_NURR1_TRANS: Attagene TRANS-FACTORIAL HepG2 Assay for human Nuclear Receptor Related Protein 1 (NURR1) (AID 2282985); conditions: HepG2 Attagene TRANS reporter, mRNA readout
Summary of the method: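 After 24 h chemical dosing, total RNA from transiently transfected HepG2 cells was reverse-transcribed and reporter cDNA PCR-amplified, FAM-labelled and analysed by capillary electrophoresis. Activity fitted in positive direction, DMSO as negative control.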

[7] = molecular target: human Peroxisome Proliferator-activated Receptor delta (PPARd), PPARD (gene 5467) (UniProt Q03181); assay: ATG_PPARd_TRANS: Attagene TRANS-FACTORIAL HepG2 Assay for human Peroxisome Proliferator-activated Receptor delta (PPARd) (AID 2283002)
Summary of the method: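 Measured quantity: GAL4-UAS reporter transcript induction in HepG2 after 24 h chemical dosing, with NR-Gal4 chimeras supplied by transient transfection. Detection by RT-PCR and capillary electrophoresis; upward fit against DMSO.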

[8] = molecular target: human RAR-related Orphan Receptor gamma (RORg), RORC (gene 6097) (UniProt P51449); assay: ATG_RORg_TRANS: Attagene TRANS-FACTORIAL HepG2 Assay for human RAR-related Orphan Receptor gamma (RORg) (AID 2283011);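 as to AC50: potency for induction of reporter transcripts above DMSO so activators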
Summary of the method: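 Readout: reporter transcript induction (RT-PCR, fluorescent primer extension, capillary electrophoresis) after 24 h compound exposure of transiently transfected HepG2 cells carrying a RORg-Gal4 chimera and GAL4-UAS reporters; DMSO served as baseline, with increasing signal fitted.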

[9] = TOX21_p53_BLA_p2_viability: Viability Assessment in the Tox21 HCT-116 p53 Agonism Beta-lactamase Assay, Phase 2 (AID 2283591);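 also: compound exposure lasted 16 h at 37 °C; actives lower the ATP signal meaning cytotoxicity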
Summary of the method: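 HCT-116 p53-bla cells (4000/well) rested 5 h at 37C, then received compounds in DMSO (217-fold dilution) for 16 h at 37C, 5% CO2. After the CCF4 read, CellTiter-Glo was added; ATP luminescence was read after 30 min at room temperature.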

[10] = TOX21_p53_BLA_p3_viability: Viability Assessment in the Tox21 HCT-116 p53 Agonism Beta-lactamase Assay, Phase 3 (AID 2283593);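 also: cells exposed to compound for 16 h before reading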
Summary of the method: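 HCT-116 cells (4000/well) rested 5 h at 37C, then got DMSO compounds by pin tool (217-fold dilution) for 16 h at 37C, 5% CO2. After the bla read, CellTiter-Glo was added and luminescence read at 30 min, room temperature.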

[11] = TOX21_p53_BLA_p4_viability: Viability Assessment in the Tox21 HCT-116 p53 Agonism Beta-lactamase Assay, Phase 4 (AID 2283597);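 also: hits lower the luminescence signal meaning cytotoxicity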
Summary of the method: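 HCT116 p53-bla cells (4000/well) rested 5 h at 37C, then received compounds in DMSO (217-fold dilution) for 16 h at 37C, 5% CO2. CellTiter-Glo was added after the CCF4-AM read, and luminescence was read after 30 min at room temperature.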

[12] = CCTE_Harrill_HTTr_Apoptosis_MCF7: CCTE's 6-hour Apoptosis Assessment for the High-Throughput Transcriptomics (HTTr) Platform, in MCF-7 cells cultured in DMEM + 10% fetal bovine serum, Harrill Lab (AID 2284011; active = hit-call score of the fitted dose curve at least 0.9, where 1 is the maximum; inactive = score below 0.9)
Summary of the method: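 MCF-7 cells in DMEM + 10% fetal bovine serum were exposed to chemicals for 6 hours over an eight-point dilution series. Caspase-3/7 activation was imaged by high content imaging with CellEvent Caspase 3/7 Green; bidirectional fitting used DMSO as baseline.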

[13] = molecular target: Retinoic acid receptor alpha (Homo sapiens) (UniProt P10276); assay: ATG_DR5_RAR_CIS: Attagene CIS-FACTORIAL HepG2 Assay for human Retinoic Acid Receptor Alpha (RARE), DR5 submotif (AID 2282934; active = hit-call score of the fitted dose curve at least 0.9, where 1 is the maximum; inactive = score below 0.9); conditions: HepG2 Attagene cis-factorial RARE DR5 reporter, mRNA; actives raise or lower the signal
Summary of the method: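 Transfected HepG2 reporter cells are exposed to chemicals for 24 h. Then RNA is extracted and the DR5 element reporter transcript is measured by RT-PCR and capillary electrophoresis, with bidirectional curve fitting relative to DMSO.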

[14] = ATG_GRE_CIS: Attagene CIS-FACTORIAL HepG2 Assay for human Glucocorticoid Response Elements (GRE) (AID 2282947; active = hit-call score of the fitted dose curve at least 0.9, where 1 is the maximum; inactive = score below 0.9); conditions: HepG2 GRE cis-reporter, Attagene multiplex mRNA; actives raise or lower the signal
Summary of the method: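 Following 24 h chemical exposure of transiently transfected HepG2 cells, total RNA was reverse-transcribed and reporter cDNA amplified, fluorescently labelled and sized by capillary electrophoresis. Signal gain or loss was fitted relative to DMSO vehicle.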

[15] = ATG_VDRE_CIS: Attagene CIS-FACTORIAL HepG2 Assay for human Vitamin D Receptor Element (VDRE) (AID 2282968; active = hit-call score of the fitted dose curve at least 0.9, where 1 is the maximum; inactive = score below 0.9); conditions: HepG2 VDRE cis-reporter transcription, actives raise or lower the signal
Summary of the method: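 RT-PCR/CE readout of reporter mRNA; HepG2, transient transfection, 24 h dosing; DMSO baseline; bidirectional analysis.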

[16] = molecular target: Glucocorticoid receptor (Homo sapiens) (UniProt P04150); assay: ATG_GR_TRANS: Attagene TRANS-FACTORIAL HepG2 Assay for human Glucocorticoid Receptor (GR) (AID 2282978); conditions: HepG2 Attagene TRANS GR reporter, mRNA transcription;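 also: activators score as hits since higher reporter transcript over DMSO is fitted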
Summary of the method: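 After 24 h incubation with test chemical, transfected HepG2 cells were lysed for RNA; reporter cDNA was amplified, FAM-labelled, HpaI-digested and sized on a capillary analyser. Signal gain relative to DMSO was scored.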

[17] = ATG_M_06_TRANS: Attagene TRANS-FACTORIAL HepG2 Assay for M06 Transcription Factor (Internal Marker) (AID 2282983); conditions: HepG2 Attagene TRANS M06 internal marker reporter
Summary of the method: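 HepG2 cells transiently transfected with multiplexed GAL4-UAS reporter transcription units; after 24 h compound exposure, reporter mRNA measured by RT-PCR, FAM-labelled primer extension, HpaI digestion and capillary electrophoresis. Gain-of-signal fitted versus DMSO baseline; background control readout.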

[18] = molecular target: human RAR-related Orphan Receptor beta (RORb), RORB (gene 6096) (UniProt Q92753); assay: ATG_RORb_TRANS: Attagene TRANS-FACTORIAL HepG2 Assay for human RAR-related Orphan Receptor beta (RORb) (AID 2283010);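 as to AC50: potency for increased reporter mRNA meaning activation of RORb-Gal4 chimera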
Summary of the method: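 Readout is reporter-gene mRNA induction, detected as fluorescence after RT-PCR and capillary electrophoresis, fitted for gain of signal against DMSO controls. Transiently transfected HepG2 liver cells carrying GAL4-UAS reporter constructs were treated for 24 hours.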

[19] = ATG_GAL4_TRANS: Attagene TRANS-FACTORIAL HepG2 Assay for GAL4 (Internal Marker) (AID 2282976); conditions: HepG2 Attagene TRANS GAL4 internal marker reporter
Summary of the method: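 HepG2 cells transiently transfected with multiplexed GAL4-UAS reporter constructs were dosed for 24 h. Reporter mRNA was measured by RT-PCR, 6-FAM primer extension, HpaI digestion and capillary electrophoresis, and gain of signal was fitted relative to DMSO.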

[20] = molecular target: human Vitamin D Receptor (VDR), VDR (gene 7421) (UniProt P11473); assay: ATG_VDR_TRANS: Attagene TRANS-FACTORIAL HepG2 Assay for human Vitamin D Receptor (VDR) (AID 2283022)
Summary of the method: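 HepG2 cells were transiently transfected with multiple GAL4-UAS reporter units, so signal reflects exogenous chimeric receptor-Gal4 activity. After 24 h compound exposure, reporter mRNA was measured by RT-PCR, fluorescent labelling and capillary electrophoresis, fitted for gain of signal versus DMSO.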

Measured: AC50

Sequence of human Peroxisome Proliferator-activated Receptor delta (PPARd), PPARD (gene 5467) (Q03181 whole entry, looked up, the tested form may be a part): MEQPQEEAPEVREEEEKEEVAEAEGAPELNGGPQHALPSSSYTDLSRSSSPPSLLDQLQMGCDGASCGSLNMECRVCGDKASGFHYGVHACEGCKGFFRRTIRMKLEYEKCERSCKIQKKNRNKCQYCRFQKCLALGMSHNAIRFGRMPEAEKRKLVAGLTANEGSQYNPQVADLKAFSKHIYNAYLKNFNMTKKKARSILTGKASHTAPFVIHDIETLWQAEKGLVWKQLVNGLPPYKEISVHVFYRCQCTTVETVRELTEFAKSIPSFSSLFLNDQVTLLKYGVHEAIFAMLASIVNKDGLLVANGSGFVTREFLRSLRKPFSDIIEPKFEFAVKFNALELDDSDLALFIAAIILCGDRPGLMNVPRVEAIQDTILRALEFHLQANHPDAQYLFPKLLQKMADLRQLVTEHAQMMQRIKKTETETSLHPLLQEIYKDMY
Sequence of Bile acid receptor (Homo sapiens) (Q96RI1 whole entry, looked up): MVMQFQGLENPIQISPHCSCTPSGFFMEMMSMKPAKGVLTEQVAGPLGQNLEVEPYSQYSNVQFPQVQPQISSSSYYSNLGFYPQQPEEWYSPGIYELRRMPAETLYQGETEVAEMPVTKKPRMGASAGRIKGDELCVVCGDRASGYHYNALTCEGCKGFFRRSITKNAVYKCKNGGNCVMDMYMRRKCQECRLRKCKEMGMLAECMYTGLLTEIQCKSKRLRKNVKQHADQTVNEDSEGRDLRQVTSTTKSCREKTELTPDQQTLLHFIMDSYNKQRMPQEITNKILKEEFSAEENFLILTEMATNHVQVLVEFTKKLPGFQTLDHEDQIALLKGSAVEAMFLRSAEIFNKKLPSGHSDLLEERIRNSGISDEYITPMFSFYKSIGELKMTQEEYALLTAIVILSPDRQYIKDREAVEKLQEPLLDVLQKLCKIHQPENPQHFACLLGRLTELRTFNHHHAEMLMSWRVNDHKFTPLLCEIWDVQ
Sequence of Nuclear receptor subfamily 4 group A member 2 (Homo sapiens) (P43354 whole entry, looked up): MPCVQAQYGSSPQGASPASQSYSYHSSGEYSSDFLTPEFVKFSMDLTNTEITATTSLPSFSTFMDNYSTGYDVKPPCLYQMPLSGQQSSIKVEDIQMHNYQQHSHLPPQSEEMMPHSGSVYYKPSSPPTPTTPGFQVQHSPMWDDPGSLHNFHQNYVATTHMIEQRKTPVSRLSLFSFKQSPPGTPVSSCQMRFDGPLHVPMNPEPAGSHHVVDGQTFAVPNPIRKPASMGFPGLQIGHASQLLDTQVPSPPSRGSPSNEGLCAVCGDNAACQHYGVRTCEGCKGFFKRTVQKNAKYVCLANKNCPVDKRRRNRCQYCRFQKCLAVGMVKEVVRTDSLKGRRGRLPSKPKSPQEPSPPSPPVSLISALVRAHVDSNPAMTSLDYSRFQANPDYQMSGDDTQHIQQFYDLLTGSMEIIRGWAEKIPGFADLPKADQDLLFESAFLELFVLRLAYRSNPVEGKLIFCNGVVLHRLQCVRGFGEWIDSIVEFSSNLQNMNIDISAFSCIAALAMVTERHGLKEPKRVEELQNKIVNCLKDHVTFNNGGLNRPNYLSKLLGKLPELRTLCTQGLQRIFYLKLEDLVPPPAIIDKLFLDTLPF
Sequence of Oxysterols receptor LXR-beta (Homo sapiens) (P55055 whole entry, looked up, the tested form may be a part): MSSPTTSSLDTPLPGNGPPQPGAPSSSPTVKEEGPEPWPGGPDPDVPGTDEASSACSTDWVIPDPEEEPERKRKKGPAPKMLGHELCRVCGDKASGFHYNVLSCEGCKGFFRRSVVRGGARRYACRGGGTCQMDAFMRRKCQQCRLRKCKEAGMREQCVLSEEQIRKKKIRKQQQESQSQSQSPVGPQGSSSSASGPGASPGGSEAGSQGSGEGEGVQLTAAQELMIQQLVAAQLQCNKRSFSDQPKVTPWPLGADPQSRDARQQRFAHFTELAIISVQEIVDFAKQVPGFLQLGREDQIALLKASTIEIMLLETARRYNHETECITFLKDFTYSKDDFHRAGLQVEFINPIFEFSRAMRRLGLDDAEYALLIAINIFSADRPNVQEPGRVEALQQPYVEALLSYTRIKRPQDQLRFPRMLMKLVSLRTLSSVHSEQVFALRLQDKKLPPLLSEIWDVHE
Sequence of human RAR-related Orphan Receptor beta (RORb), RORB (gene 6096) (Q92753 whole entry, looked up, the tested form may be a part): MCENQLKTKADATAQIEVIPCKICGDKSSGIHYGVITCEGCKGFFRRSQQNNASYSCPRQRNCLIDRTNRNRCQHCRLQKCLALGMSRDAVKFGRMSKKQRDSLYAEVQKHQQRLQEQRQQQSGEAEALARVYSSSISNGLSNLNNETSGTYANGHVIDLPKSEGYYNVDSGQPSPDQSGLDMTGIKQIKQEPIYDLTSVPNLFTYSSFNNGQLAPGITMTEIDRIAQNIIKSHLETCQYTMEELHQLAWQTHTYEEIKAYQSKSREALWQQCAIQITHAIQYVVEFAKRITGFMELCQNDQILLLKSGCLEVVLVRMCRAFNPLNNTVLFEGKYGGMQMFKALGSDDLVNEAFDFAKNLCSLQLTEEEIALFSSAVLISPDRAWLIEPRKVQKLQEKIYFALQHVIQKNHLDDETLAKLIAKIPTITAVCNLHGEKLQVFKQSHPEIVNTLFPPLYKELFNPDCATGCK
Sequence of Retinoic acid receptor alpha (Homo sapiens) (P10276 whole entry, looked up): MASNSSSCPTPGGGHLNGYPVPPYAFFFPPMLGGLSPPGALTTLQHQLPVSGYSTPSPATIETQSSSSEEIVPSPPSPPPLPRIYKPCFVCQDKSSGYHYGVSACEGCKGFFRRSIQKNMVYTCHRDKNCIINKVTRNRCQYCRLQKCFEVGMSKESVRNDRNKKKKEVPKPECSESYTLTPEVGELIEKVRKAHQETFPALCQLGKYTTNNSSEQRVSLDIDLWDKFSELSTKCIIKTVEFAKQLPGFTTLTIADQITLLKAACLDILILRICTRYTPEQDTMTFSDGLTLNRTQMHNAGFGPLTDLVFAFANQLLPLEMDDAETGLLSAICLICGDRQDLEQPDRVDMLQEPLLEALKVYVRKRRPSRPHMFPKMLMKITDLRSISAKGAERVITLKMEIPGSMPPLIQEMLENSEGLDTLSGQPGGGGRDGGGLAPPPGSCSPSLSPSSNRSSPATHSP
Sequence of human Vitamin D Receptor (VDR), VDR (gene 7421) (P11473 whole entry, looked up, the tested form may be a part): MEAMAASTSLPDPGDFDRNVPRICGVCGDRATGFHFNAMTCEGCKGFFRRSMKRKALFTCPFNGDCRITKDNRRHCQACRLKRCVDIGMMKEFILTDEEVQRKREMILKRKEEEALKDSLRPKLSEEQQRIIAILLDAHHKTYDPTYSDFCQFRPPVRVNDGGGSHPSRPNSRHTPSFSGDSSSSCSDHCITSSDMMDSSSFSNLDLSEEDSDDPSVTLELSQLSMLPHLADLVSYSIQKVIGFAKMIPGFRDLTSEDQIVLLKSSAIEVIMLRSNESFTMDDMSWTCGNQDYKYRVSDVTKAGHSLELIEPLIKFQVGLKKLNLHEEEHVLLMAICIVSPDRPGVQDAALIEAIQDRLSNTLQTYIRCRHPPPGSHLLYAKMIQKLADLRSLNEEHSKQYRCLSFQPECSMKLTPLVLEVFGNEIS
Sequence of Glucocorticoid receptor (Homo sapiens) (P04150 whole entry, looked up): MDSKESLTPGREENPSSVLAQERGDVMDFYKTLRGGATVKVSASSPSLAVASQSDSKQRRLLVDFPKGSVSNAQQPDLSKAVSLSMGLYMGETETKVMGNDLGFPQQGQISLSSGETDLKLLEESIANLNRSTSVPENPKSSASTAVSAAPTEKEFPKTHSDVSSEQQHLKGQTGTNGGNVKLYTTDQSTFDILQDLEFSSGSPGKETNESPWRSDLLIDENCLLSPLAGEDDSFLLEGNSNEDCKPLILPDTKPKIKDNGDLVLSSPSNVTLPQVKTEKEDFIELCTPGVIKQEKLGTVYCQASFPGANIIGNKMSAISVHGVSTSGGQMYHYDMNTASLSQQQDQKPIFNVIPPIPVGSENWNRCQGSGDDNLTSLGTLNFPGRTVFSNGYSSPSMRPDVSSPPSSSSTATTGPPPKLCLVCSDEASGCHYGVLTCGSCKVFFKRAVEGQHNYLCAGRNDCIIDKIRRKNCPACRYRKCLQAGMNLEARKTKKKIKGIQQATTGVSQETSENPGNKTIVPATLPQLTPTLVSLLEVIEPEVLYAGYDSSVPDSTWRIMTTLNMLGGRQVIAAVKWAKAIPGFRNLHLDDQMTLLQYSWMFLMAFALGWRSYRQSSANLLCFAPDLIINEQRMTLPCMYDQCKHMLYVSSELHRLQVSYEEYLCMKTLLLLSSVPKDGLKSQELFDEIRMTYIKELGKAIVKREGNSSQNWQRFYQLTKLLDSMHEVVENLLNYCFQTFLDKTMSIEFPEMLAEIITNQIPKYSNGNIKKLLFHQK
Sequence of Hepatocyte nuclear factor 4-alpha (Homo sapiens) (P41235 whole entry, looked up, the tested form may be a part): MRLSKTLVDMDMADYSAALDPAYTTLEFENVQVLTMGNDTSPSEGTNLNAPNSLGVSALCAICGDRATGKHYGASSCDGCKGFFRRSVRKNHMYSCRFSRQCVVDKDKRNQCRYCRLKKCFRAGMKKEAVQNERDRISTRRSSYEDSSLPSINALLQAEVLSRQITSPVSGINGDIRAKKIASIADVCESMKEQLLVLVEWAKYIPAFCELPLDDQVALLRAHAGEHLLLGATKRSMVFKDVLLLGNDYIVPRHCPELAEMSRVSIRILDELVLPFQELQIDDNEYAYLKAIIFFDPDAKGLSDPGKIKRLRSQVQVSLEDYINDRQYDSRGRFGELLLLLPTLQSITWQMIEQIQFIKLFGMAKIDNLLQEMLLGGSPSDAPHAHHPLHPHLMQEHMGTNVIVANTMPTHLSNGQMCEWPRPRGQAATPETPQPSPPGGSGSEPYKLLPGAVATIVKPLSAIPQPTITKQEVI

CCCOC(=O)c1ccccc1C(=O)OCCC
active: [1] 49.8 µM
not listed: [13] | [14] | [15] | [16] | [17] | [18] | [19] | [20]
inactive: all other assays above

O=C(CCl)c1ccccc1
active: [14] 8.88 µM | [8] 62 µM
not listed: [1] | [2] | [19] | [20]
inactive: all other assays above

CCC[N+](=O)[O-]
not listed: [1] | [6] | [13] | [14] | [16] | [17]
inactive: all other assays above

CC(C)(O)C#N
inactive: [13] | [2] | [5] | [6] | [20] | [9] | [10] | [11] | [12]

O=[N+]([O-])c1ccc(Cl)cc1
inactive: [14] | [3] | [16] | [4] | [5] | [6] | [8] | [20] | [9] | [11] | [12]

CCN(CC)C(=S)S
inactive: [1] | [14] | [15] | [4] | [17] | [6] | [7] | [18] | [8]

CCOP(=O)(OCC)OCC
not listed: [1] | [2] | [6] | [12] | [15] | [17] | [19]
inactive: all other assays above

Cc1ccccc1CCl
inactive: [13] | [14] | [15] | [19] | [16] | [4] | [7] | [18] | [8]

CC(C)(c1cc(Cl)c(O)c(Cl)c1)c1cc(Cl)c(O)c(Cl)c1
inactive: [3] | [16] | [4] | [5] | [17] | [7] | [20] | [10] | [11]
active: [6] 47.9 µM | [9] 46.1 µM and 33.1 µM | [10] 65.5 µM | [11] 62.3 µM

CC(C)C(=O)Cl
inactive: [2] | [14] | [3] | [7] | [20]

CC1OC(C)OC(C)O1 (stereo not given)
inactive: [2] | [3] | [19] | [5] | [7] | [18] | [9] | [10]
active: [10] 42.6 µM

C[C@]12CC[C@H](O)C[C@H]1CC[C@@H]1[C@@H]2C[C@@H](O)[C@]2(C)[C@@H](C3=CC(=O)OC3)CC[C@]12O
inactive: [2] | [4] | [5] | [17] | [6] | [7] | [8] | [20]
active: [14] 6.51 µM | [18] 1.29 µM

N#CCNCC#N
inactive: [1] | [3] | [19] | [6] | [7] | [18] | [8] | [20]

CNC(=N[N+](=O)[O-])NCC1CCOC1 (stereo not given)
inactive: [2] | [14] | [3] | [19] | [16] | [17] | [18] | [8] | [11] | [12]

Cc1ccc(C)c2ccccc12
inactive: [2] | [15] | [3] | [4] | [6] | [7] | [18]

C=Cc1cccc(CCl)c1
inactive: [1] | [2] | [3] | [5] | [6] | [8] | [9] | [10] | [11]

COc1ccc(CO)cc1
not listed: [1] | [6] | [10] | [11] | [13] | [14] | [20]
inactive: all other assays above

C=COCCCl
inactive: [1] | [2] | [3] | [19] | [18] | [8] | [12]

C=CCO
inactive: [14] | [3] | [16] | [7] | [10]

[Cl-].[Cl-].[Cl-].[Yb+3]
inactive: [19] | [5] | [6] | [18] | [8] | [9] | [10] | [11]

CCCCCCC1CCOC1=O (stereo not given)
inactive: [13] | [14] | [15] | [3] | [19] | [16] | [18]

ClCC(Cl)Cl
inactive: [1] | [15] | [19] | [8] | [20] | [9] | [10]

CC(C)C#N
inactive: [13] | [3] | [19] | [16] | [4] | [5] | [7]

ClCCCCCCCl
inactive: [13] | [15] | [4] | [6] | [18] | [8] | [20]
